Data taken from PubChem BioAssay AID2534 (National Center for Advancing Translational Sciences (NCATS), 2010).
Results filed as inconclusive are left out. Active and inactive are the calls of the source. Calls follow the shape of the dose curve; as a rule, active = well fitted curve in the direction sought with a large enough effect; inconclusive = small, poorly fitted or top-dose-only effect, or effect the other way, or another doubt; inactive = no such curve, though single readings can be large or run the other way.

target: Pyruvate kinase PKLR (Homo sapiens) (UniProt P30613); experiment: Secondary Concentration-Response Assay for Activators of Human Reticulocyte Pyruvate Kinase: for Probe SAR; conditions: purified hPK-R, ATP production, Kinase-Glo luminescence; series mostly up to 57.5 µM
Sequence (P30613 whole entry, looked up): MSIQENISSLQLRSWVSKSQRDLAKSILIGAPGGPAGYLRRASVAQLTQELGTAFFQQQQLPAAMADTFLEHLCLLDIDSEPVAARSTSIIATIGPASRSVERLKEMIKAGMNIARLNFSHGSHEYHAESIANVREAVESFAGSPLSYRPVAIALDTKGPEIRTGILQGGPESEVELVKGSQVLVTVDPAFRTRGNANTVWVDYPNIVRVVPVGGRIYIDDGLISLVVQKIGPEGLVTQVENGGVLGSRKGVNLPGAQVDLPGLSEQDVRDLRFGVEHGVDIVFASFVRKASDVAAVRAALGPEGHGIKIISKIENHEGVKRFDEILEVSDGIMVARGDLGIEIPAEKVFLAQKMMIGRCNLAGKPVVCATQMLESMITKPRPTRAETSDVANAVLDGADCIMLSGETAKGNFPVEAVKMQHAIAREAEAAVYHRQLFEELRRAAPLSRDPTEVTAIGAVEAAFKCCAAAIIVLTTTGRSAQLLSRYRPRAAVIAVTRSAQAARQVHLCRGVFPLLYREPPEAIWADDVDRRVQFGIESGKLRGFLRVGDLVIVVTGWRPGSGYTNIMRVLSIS
Excerpt: NIH Chemical Genomics Center [NCGC]
Wael M. Rabeh, Lyudmila Nedyalkova and Hee-Wan Park [Structural Genomics Consortium, 100 College St. Toronto, Ontario, Canada]
Human pyruvate kinase reticulocyte (hPK-R) enzyme was supplied as a highly purified (>95% pure) preparation from Structural Genomics Consortium in Toronto (Ontario, Canada) and assayed for its ability to generate ATP from ADP using phosphoenolpyruvate (PEP) as a substrate. ATP generation was detected in a coupled reaction by luciferase-mediated luminescence, an ATP-dependent process. Pyruvate kinase substrates, PEP and ADP, were present in the assay at Km and approximately 10-fold below Km respectively. The enzyme was assayed at an intermediate level of activity to screen for both inhibitors and activators.
NCGC Assay Protocol Summary for R-isoform
Three uL of substrate mix (at r.t.) in assay buffer (50 mM Imidazole pH7.2, 50 mM KCl, 7 mM MgCl2, 0.01% Tween 20, 0.05% BSA) was dispensed into white solid bottom 1,536 well microtiter plates so that the final concentrations of substrates in the assay were 0.1 mM ADP and 0.5 mM PEP. 23 nL of compound were delivered by a pin tool and 1 uL of enzyme mix (final concentration of 0.1 nM) in assay buffer (4 degree Celsius) was added. Plates were incubated at room temperature for 1 hour. Two uL of detection mix (Kinase-Glo, Promega; at 4 degree Celsius protected from light) was added and luminescence read by a ViewLux (Perkin Elmer) at 1 second exposure/plate. Data were normalized to the uninhibited (row 31). Additionally, a no enzyme and 5-fold enzyme control was dispensed in row 32, split equally between the two conditions.

outcome, inactive:
Cc1cc(NS(=O)(=O)c2ccc3c(c2)CCC(=O)N3)ccc1F, O=C1c2ccccc2C(=O)N1c1cc(=O)c2ccccc2[nH]1, CN(C)c1cccc(S(=O)(=O)N2CCN(S(=O)(=O)c3ccc4c(c3)OCCO4)CC2)c1, O=C1CCc2cc(S(=O)(=O)Nc3ccccc3Cl)ccc2N1, O=C1CCc2cc(S(=O)(=O)Nc3ccc(Cl)c(Cl)c3)c(F)cc2N1, O=C1c2ccccc2C(=O)N1Cc1cccnc1, O=C1CCc2cc(S(=O)(=O)Nc3cc(F)cc(Cl)c3)c(F)cc2N1, O=C1c2ccccc2C(=O)N1c1ccc2ccccc2n1, O=C1CCc2cc(S(=O)(=O)Nc3ccc4c(c3)CCC4)ccc2N1, Cc1ccc(NS(=O)(=O)c2ccc3c(c2)CCC(=O)N3)cc1Cl
